Among the data in PubChem BioAssay are composite z-score values, retold here.

One experiment deals with Inhibin beta A chain (activin A). Briefly: small molecules binding activin A – biochemical, small-molecule microarray, 635 nm fluorescence scan, primary screen (AID 1107).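 Also: mouse activin A protein probed at 4.33 µg/mL on printed slides; score merges bound-protein fluorescence near 667 nm with spot signal-to-noise.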 The note with it: INHBA, higher = more signal.
`COc1ccc([Si](C)(C)[C@@H]2[C@@H](CC(=O)N(CCO)Cc3ccccc3)O[C@]3(C(=O)N(C)c4ccccc43)[C@H]2C)cc1` registered a composite z-score of 1.16.
Same read-out and setting: as for `O=c1cccc(C=Cc2ccccc2)o1`, the figure is 0.758; as for `O=C1OCC=C[C@H]2OC34C=CCN(c5ccc6ccccc6c5)C(=O)[C@H]3N(CCCO)C(=O)[C@@H]4[C@@H]12` (some centres not stated), 0.374; as for `COCCOC(=O)N1C(=O)[C@@]2(c3cc(C#CC4=CCCCC4)ccc31)[C@H](C(=O)N1CCc3cc(OC)c(OC)cc3C1)[C@H]1C(=O)O[C@H](c3ccccc3)[C@H](c3ccccc3)N1[C@@H]2c1ccccc1OCCO`, 0.59.
Consider `COCCOC(=O)N1C(=O)[C@@]2(c3cc(C#CCC(C(=O)OC)C(=O)OC)ccc31)[C@H](c1ccccc1OCCO)N1[C@H](c3ccccc3)[C@H](c3ccccc3)OC(=O)[C@H]1[C@@H]2C(N)=O`, for which the composite z-score came out at 0.0274.
Still for that read-out and setting: as for `CC(C)OC(=O)CC(=O)CC(O)c1ccc(C#N)cc1` (configuration not stated), the figure is 0.891.
`COC(=O)[C@@]1(Cc2ccc(OC)cc2)[C@H]2c3cc(C(=O)N(C)C)n(Cc4c(OC)[nH]cc(C)c4=O)c3C[C@H]2CN1C(=O)c1ccccc1` gave a composite z-score of 1.23.
Take `O=C1C[C@@](C(=O)NC2CC2)(c2ccc([N+](=O)[O-])cc2)[C@@H](c2ccc(CO)cc2)N1CC12CC3CC(CC(C3)C1)C2`: the composite z-score turned out to be 0.571.

A further experiment deals with Human papillomavirus type 1a protein E7 (residues 44-93). Briefly: small molecules binding HPV E7 44-93 – biochemical, small-molecule microarray, residues 44-93, 635 nm fluorescence, primary screen (AID 1108).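 Also: E7 fragment applied at 1 µg/mL in TBST for 1 h at 4 C; score combines spot fluorescence with its signal to noise ratio.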 The note with it: fluorescence 635 nm, higher = more signal.
Compound `COc1ccc([Si](C)(C)[C@@H]2[C@@H](CC(=O)N3CCC[C@H]3CO)O[C@]3(C(=O)N(C)c4c(Br)cc(C)cc43)[C@H]2C)cc1` displayed a composite z-score of 1.28.
`CN(C)CCCCCCNC(=O)[C@H]1C[C@H]2C(=O)N[C@@H](CCCCN)C(=O)N2[C@H]1c1ccc(O)cc1` had a composite z-score of 1.48.
On the same count and under the same terms, as for `COCC(=C=CC[C@H](O)c1ccc(OCCO)cc1)C[C@H](O)c1cc(Cl)cc(Cl)c1O`, the figure is 1.35.
The compound `COc1cc(C(O)C2C=CC3C(=O)N(c4ccccc4)C(=O)C3N2Nc2ccc(C#N)cc2)cc(OC)c1OC` (configuration not stated) displayed a composite z-score of 0.626.
Same read-out and setting: as for `N#Cc1ccc(NN2C(C(O)c3ccc([N+](=O)[O-])cc3)C=CC3C(=O)N(c4ccccc4)C(=O)C32)cc1` (configuration not stated), the figure is 0.61; as for `CC(=O)NCCCC[C@@H]1NC(=O)[C@@H]2C[C@H](C(=O)NCCCCCCNC(=O)CS)[C@H](c3ccc(O)cc3)N2C1=O`, 1.07; as for `CCOC(=O)C[C@H]1[C@H](OC(=O)Cc2ccc3c(c2)OCO3)[C@@H](NC(=O)c2ccc(-c3ccccc3)cc2)c2cc(OCCCO)ccc2N1C(=O)c1ccccc1`, 1.06.
Same read-out and setting: to `O=C1O[C@@H](c2ccccc2)[C@@H](c2ccccc2)N2[C@@H](c3ccccc3OCCO)[C@]3(C(=O)Nc4ccc(C#CC5(O)CCCCCC5)cc43)[C@@H](C(=O)Nc3nc4ccccc4s3)[C@H]12` belongs 1.38; to `Cc1ccccc1C(O)C1C=CC2C(=O)N(C)C(=O)C2N1N1CCCCC1` (configuration not stated), 1.05; to `COCCOC(=O)N1C(=O)[C@@]2(c3ccccc31)[C@H](C(=O)Nc1nc3ccccc3s1)[C@H]1C(=O)O[C@H](c3ccccc3)[C@H](c3ccccc3)N1[C@@H]2c1ccc(OCCO)cc1`, 1.37.
Same read-out and setting: as for `CC(C)C[C@@H]1NC(=O)[C@H]2C[C@@H](C(=O)NCCCCCNC(=O)CS)[C@@H](c3cccc(OCCO)c3)N2C1=O`, the figure is 1.38.
`COc1ccc(C#Cc2ccc3c(c2)[C@]2(C(=O)N3)[C@H](c3ccc(O)cc3)N3[C@H](c4ccccc4)[C@H](c4ccccc4)OC(=O)[C@H]3[C@@H]2C(=O)NC[C@H](O)c2ccccc2)cc1`: the composite z-score amounted to 1.33.
`O=C1OCC=C[C@H]2OC34C=CCN(c5ccc(Cl)cc5)C(=O)[C@H]3N(CCCCCCO)C(=O)[C@@H]4[C@@H]12` (some centres not stated) had a composite z-score of -0.851.
The same measure, in the same setting: as for `C=CCOC(=O)[C@H]1[C@@H]2C(=O)O[C@@H](c3ccccc3)[C@@H](c3ccccc3)N2[C@@H](c2ccc(OCCOC(=O)[C@@H]3C[C@@H]4C(=O)N5CCC[C@H]5C(=O)N4[C@@H]3c3ccc(O)cc3)cc2)[C@]12C(=O)Nc1ccccc12`, the figure is 1.4.
In turn, `CCCC[C@H]1OB(O)C[C@H]2C1=C(C)C[C@H]1C(=O)N(Cc3ccccc3)C(=O)[C@H]12` gave a composite z-score of 0.152.
As to `CCCC[C@@H]1C[C@H]1[C@@H](NC(=O)c1ccc(-c2ccccc2)cc1)c1ccc(-c2ccccc2)cc1`, the composite z-score was found to be 0.511.
The same measure, in the same setting: as for `COCC(=C=CC[C@@H](O)c1ccc(CO)o1)CCO`, the figure is -0.494; as for `Cc1ccc(S[C@]2(C(=O)NCc3ccccc3)CC(=O)N(Cc3ccccc3Cl)[C@@H]2c2ccc(CO)cc2I)cc1`, -0.173; as for `CC=CC(O)C1C=CC2C(=O)N(c3ccccc3)C(=O)C2N1Nc1ccc(C(C)C)cc1` (configuration not stated), 1.42.
